Compound activity from PubChem BioAssay.
RORg inh = ROR gamma (mouse) transcription inhibition | P51450 | Drosophila S2 Gal4-RORgamma UAS-luciferase reporter, 20 h | Potency, µM (series often up to 53.6 µM), for the others: top-dose activity change, negative = inhibition, actives largely listed as inhibitors | hit rate 5.4% among 310,000 | AID 2551; note: potency is the fitted concentration of half-maximal effect; nearly all actives have a fitted effect of over 60% in size
Target sequence (P51450 whole entry, looked up, the tested form may be a part): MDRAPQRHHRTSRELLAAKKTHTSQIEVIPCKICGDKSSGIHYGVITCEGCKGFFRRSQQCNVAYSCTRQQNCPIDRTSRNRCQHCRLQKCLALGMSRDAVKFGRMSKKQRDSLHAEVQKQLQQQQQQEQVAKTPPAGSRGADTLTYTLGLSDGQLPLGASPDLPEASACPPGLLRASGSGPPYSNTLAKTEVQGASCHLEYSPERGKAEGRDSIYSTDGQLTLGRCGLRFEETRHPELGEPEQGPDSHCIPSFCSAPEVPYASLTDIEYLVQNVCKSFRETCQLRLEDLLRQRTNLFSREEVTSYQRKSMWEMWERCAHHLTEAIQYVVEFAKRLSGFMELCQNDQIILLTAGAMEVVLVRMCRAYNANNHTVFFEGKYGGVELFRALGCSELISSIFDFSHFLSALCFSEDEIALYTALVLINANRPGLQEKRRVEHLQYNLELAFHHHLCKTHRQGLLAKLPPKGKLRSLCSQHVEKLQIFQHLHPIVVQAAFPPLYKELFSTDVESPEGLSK
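Drosophila S2 cells stably expressing Gal4-DBD/mouse RORγ fusion under metallothionein promoter plus UAS-luciferase; compound 1 h, then 700 uM CuSO4 induction for 20 h at ambient temperature; inhibition read as reduced luminescence.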
Gal4-VP16 FLuc = inhibits Gal4-VP16 luciferase reporter, ROR gamma counter-screen | Potency, µM (doses to about 53.6 µM), for the others: at the highest dose activity, negative = inhibition, usual class: inhibitors | Drosophila S2 Gal4-VP16 UAS-luciferase, luminescence, 20 h | hit rate 3.5% among 310,000;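 note: Gal4-VP16 expression switched on by copper sulfate through the metallothionein promoter; potency is the fitted concentration of half-maximal effect; nearly all actives have a fitted effect of over 50% in size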
DT40 TDP1 CPT = DT40-hTDP1 cell growth loss with CPT. chicken DT40 Tdp1-/-;hTDP1 cells + 20 nM CPT, ATP luminescence, 48 h. Potency, µM (doses to about 46.2 µM), for the others: at the top dose activity change, negative = growth inhibition, actives largely listed as inhibitors. hit rate 12% among 420,000; note: potency is the fitted concentration of half-maximal effect; nearly all actives have a fitted effect of over 55% in size
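Cell growth measured by CellTiter-Glo luminescence after a minimum 48 h, 37 C compound exposure with 20 nM CPT in Tdp1-knockout DT40 cells stably expressing hTDP1, seeded 400/well; qHTS titration format.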
IL-1B inflam inh = inhibitors of inflammasome signaling (IL-1 beta secretion). hit rate 4.7% among 360,000. THP-1 LPS/ATP IL-1B secretion, AlphaLISA, 16 h; active compounds read low. activity change, % at 57.5 µM. AID 743279; in the data active = activity change below about -50%; inconclusive = mostly about -30% to -49%
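Secreted IL-1B measured by AlphaLISA bead assay after 16 h compound exposure of THP-1 cells; compounds (final up to 57.5 uM) added 1 h before LPS (250 ng/mL) and ATP (1.25 mM) stimulation; lower signal means less secretion.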
DT40 TDP1 no CPT = qHTS for Inhibitors of human tyrosyl-DNA phosphodiesterase 1 (TDP1): qHTS in cells in absence of CPT | AID 686978, 2013 | Potency, µM (doses to about 46.2 µM), inactives show top-dose activity change, negative = growth inhibition, usual class: inhibitors | hit rate 15% among 420,000 | DT40 Tdp1-/- hTDP1 cells, no CPT, ATP luminescence, 48 h; note: potency is the fitted concentration of half-maximal effect; nearly all actives have a fitted effect of over 55% in size
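Camptothecin absent (DMSO only). Human TDP1-complemented DT40 knockout cells, 400 cells/well, 37 °C for minimum 48 hr; ATP measured via CellTiter-Glo, 30 min dark incubation, luminescence.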
ELG1 DNA repair = blocks ELG1-dependent DNA repair in HEK293T cells. Potency, µM (doses to about 46.1 µM), without a hit: at the highest dose activity change, negative = inhibition, most hits filed as inhibitors. hit rate 2.3% among 330,000. HEK293T ELG1-luciferase reporter, luminescence, 16 h; DNA damage induced by 5-fluorouridine; note: potency is the fitted concentration of half-maximal effect; nearly all actives have a fitted effect of over 55% in size
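Overnight (16 hr) co-exposure of 2,000 cells/well to 5-fluorouridine and compound at 37 °C preceded detection. Luciferase was quantified via ONE-Glo luminescence; loss of signal denotes inhibition.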
Active calls of the source: *; ? = inconclusive; / = not tested or not shown; ! = not confirmed by another sample. Rows were chosen to be rich in hits. Some 21% of all compounds tested hit in one or more screens of this group. Unless noted, calls come from the whole dose curve; as a rule, active = well fitted curve in the direction sought with a large enough effect; inconclusive = small, poorly fitted or top-dose-only effect, or another doubt; inactive = no such curve, though single readings can be large; an effect the other way counts as inactive or inconclusive. % is set by controls: 0 for no effect and ±100 for the full control effect.

SMILES	RORg inh	Gal4-VP16 FLuc	DT40 TDP1 CPT	IL-1B inflam inh	DT40 TDP1 no CPT	ELG1 DNA repair
CCOc1ccccc1CNC(=O)C1CCN(Cc2cc3ccccc3n2Cc2ccccc2)CC1	/	/	?	/	16.4µM*	/
COc1ccc(NS(=O)(=O)c2cc(NC(=O)C3CC3)ccc2N2CCOCC2)cc1	2.0%	-7.0%	-17.2%	-3.4	-29.1%	1.0%
CCOC(=O)C1CCN(c2ncnc3c2c(-c2ccccc2)cn3-c2ccc(C)c(Cl)c2)CC1	/	/	1.3%	/	1.0%	/
CCc1nc(Nc2ccc(OC)cc2OC)c2oc3ccccc3c2n1	?	-29.3%	7.31µM*	-12.0	20.6µM*	-24.4%
NC(=S)N=Nc1c(O)n(Cc2ccccc2)c2ccccc12	3.16µM*	?	5.8µM*	11.0	6.51µM*	?
COc1ccc(NC(=S)NC(C)Cc2cccs2)cc1 (stereo not drawn)	14.1µM*	2.82µM*	-16.8%	-13.5	-31.8%	6.2%
CCOc1cc(/C=C2\SC(=O)N(c3ccc(O)cc3)C2=O)ccc1O	-15.4%	-7.5%	?	?	?	-24.9%
CC(C)C(=O)N1CCC1(C)C(=O)NCc1ccc(F)cc1Cl (stereo not drawn)	/	/	?	-5.3	-10.5%	/
COc1ccccc1N1CCN(CC(=O)Nc2cc(C)nn2-c2nc(C)cc(C)n2)CC1	/	/	4.11µM*	50.8	3.26µM*	/
Cc1cc(C)n2c(Nc3ccc4c(c3)OCCO4)c(C(C)C)nc2n1	/	/	8.2µM*	88.8	5.8µM*	/
CN(c1ccccc1)S(=O)(=O)c1cc(C(=O)Nc2ccccc2N2CCOCC2)ccc1Cl	/	/	16.4µM*	?	9.2µM*	/
COc1ccccc1Nc1ncnc2c1cnn2-c1cccc(C)c1	-25.3%	-12.1%	?	-6.6	?	?
Cc1ccc2nc(SCC(=O)N3CCC4(CC3)CC4C(=O)Nc3ccc(F)c(F)c3)[nH]c2c1 (stereo not drawn)	/	/	?	/	23.1µM*	/
CCOC(=O)C1=CCC2C(=O)N(CC)C(=O)C12 (stereo not drawn)	/	/	?	47.2	2.7%	/
CCCCCCSc1cccc(-c2nc3cc(C)ccn3c2NCc2ccccc2)c1	/	/	13µM*	-83.6*!	13µM*	?
O=C(Cn1cc(S(=O)(=O)Cc2cccc(Cl)c2)c2ccccc21)Nc1ccccc1Cl	/	/	-3.4%	/	1.2%	/
COc1ccc(C2/C=C\CN(S(=O)(=O)c3ccc(C)cc3)CC(=O)N2Cc2ccc(F)cc2)cc1 (stereo not drawn)	4.1%	3.0%	?	8.3	18.4µM*	1.3%
Cc1ccc2[nH]c(CNC(=O)c3ccccc3F)cc2c1	5.3%	2.8%	6.5%	-13.0	-14.3%	?
CCN(CC)c1ccc(CN2CCC(C(=O)NCc3ccc(C)cc3)CC2)cc1	19.0%	0.0%	14.6µM*	-1.8	14.6µM*	?
CCOC(=O)C1CCN(Cc2nc3ccc([N+](=O)[O-])cc3c(=O)n2-c2ccc(OC)cc2OC)CC1	9.9%	27.8%	?	26.9	?	-6.9%
Cc1ccc(S(=O)(=O)c2nc(S(C)(=O)=O)sc2N2CCC3(CC2)OCCO3)cc1	16.0%	-3.6%	-25.9%	?	?	-2.7%
Cc1cc2c3c([nH]c2cc1S(=O)(=O)N1CCC2(CC1)OCCO2)CC(C)(C)CC3=O	?	-20.6%	?	12.3	-58.3%	20.6µM*
O=C1CCN(CCc2ccccc2)CCN1[C@H](CSc1ccc(Br)cc1)Cc1ccccc1	38.4%	-0.7%	16.4µM*	-11.3	14.6µM*	?
COc1ccccc1CNC(=O)Cn1cccc1C(=O)c1ccccc1	22.6%	-3.1%	0.7%	0.1	20.8%	?
CN(C)C(=O)c1ccc(NC(=O)c2ccccc2SCC(=O)N2CCCC2)cc1	/	/	9.3%	0.0	-2.4%	?
CCN1C(=O)/C(=C/c2nc3ccccc3c(=O)[nH]2)c2ccccc21	22.1%	20.4%	?	22.9	?	?
